# Screening data: PubChem BioAssay, Broad Institute
# Hits are enriched below; roughly 7.8% of the tested compounds scored in any of these assays.
# Shh pathway inh: Sonic Hedgehog pathway inhibition; Shh-LIGHT2 Gli-luciferase reporter, 30 h; inhibition, % (concentration not given with the values); actives 2.1% (n = 22,000); AID 2313;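 active = mean inhibition across valid replicates above about 65%, limit read from the data; inconclusive = mean under the limit, yet half or more replicates past it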;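 note: pathway switched on by Shh-conditioned medium diluted 1 in 25 in low serum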
# MITF inh: inhibitors of MITF; TRPM1 promoter luciferase, luminescence, 24 h; inhibition, % (test concentration not listed); actives 0.28% (n = 37,000); AID 2240; in the data active = inhibition above about 85%; inconclusive = no clear call, values can overlap the other calls; inactive = below about 68%;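 note: human melanocyte line stably carrying TRPM1 promoter luciferase reporter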
# NOMO-1 viab: STK33 inhibitor candidate reducing NOMO-1 cell viability | inhibition, % (no concentration beside the values) | NOMO-1 AML viability, CellTiter-Glo luminescence, 72 h | actives 7.5% (n = 37,000); in the data active = inhibition above about 80%; inconclusive = no clear call, values can overlap the other calls
# An asterisk follows results filed as active; ? = inconclusive; . = not tested or not shown.
SMILES,Shh pathway inh,MITF inh,NOMO-1 viab
CNC[C@H]1Oc2ccc(NC(=O)Cc3ccccc3)cc2CC(=O)N([C@@H](C)CO)C[C@H]1C,-15,-11,12
CC(C)(C)c1ccc(-c2nnc(SCC(=O)Nc3ccccc3)n2-c2ccccc2)cc1,.,6,113*
COc1ccc(NC(=O)CS(=O)(=O)c2ccc(C)cc2)c(OC)c1,.,-7,30
C[C@@H]1CN([C@@H](C)CO)C(=O)c2cccc(NC(=O)C3CCOCC3)c2O[C@H]1CN(C)Cc1ccc(Cl)c(Cl)c1,49,-23,24
C[C@H](CO)N1C[C@H](C)[C@H](CN(C)Cc2ccc3c(c2)OCO3)Oc2c(NC(=O)Nc3ccc4c(c3)OCO4)cccc2C1=O,-54,-14,?
CC(C)NC(=O)Nc1ccc2c(c1)CC(=O)N([C@H](C)CO)C[C@@H](C)[C@@H](CN(C)Cc1ccc(Cl)c(Cl)c1)O2,9,3,43
Cn1c(SCC(=O)n2c3c(c4ccccc42)CCCC3)nnc1-c1ccco1,.,18,109*
CC(C)NC(=O)N(C)C[C@H]1Oc2ccc(NS(=O)(=O)c3cccs3)cc2C(=O)N([C@@H](C)CO)C[C@H]1C,.,-10,14
CC(=O)c1cccc(NC(=O)CS(=O)(=O)c2ccccc2)c1,.,-13,8
CCOc1ccc(NC(=O)Cn2c(-c3ccc(OC)cc3)nc3sc4c(c3c2=O)CCCC4)cc1,.,-14,31
Cc1ccc(S(=O)(=O)N(C)C[C@@H]2Oc3c(NC(=O)CCCCCC(=O)Nc4ccccc4N)cccc3C(=O)N([C@@H](C)CO)C[C@H]2C)cc1,.,-3,67
C[C@@H]1CCCCO[C@@H](CN(C)Cc2ccccc2)[C@@H](C)CN([C@H](C)CO)C(=O)c2cc(NS(=O)(=O)c3ccccc3)ccc2O1,22,-2,39
C[C@@H]1CN([C@@H](C)CO)C(=O)c2cccc(NS(=O)(=O)c3cccs3)c2O[C@H]1CN(C)Cc1ccc(-c2ccccc2)cc1,-20,23,16
C[C@@H]1CN([C@H](C)CO)C(=O)c2cccc(NS(=O)(=O)c3ccccc3)c2O[C@H]1CN(C)S(=O)(=O)c1ccc(F)cc1,11,-5,4
C[C@@H]1CN([C@H](C)CO)C(=O)c2cc(NS(=O)(=O)c3ccccc3)ccc2O[C@@H]1CN(C)C(=O)Nc1ccccc1,-4,1,-5
C[C@@H]1CCCCO[C@@H](CN(C)Cc2ccc(C(=O)Nc3ccccc3N)cc2)[C@@H](C)CN([C@H](C)CO)C(=O)c2cc(NS(=O)(=O)c3cccs3)ccc2O1,.,15,139*
C[C@@H]1CN([C@H](C)CO)C(=O)Cc2cc(NC(=O)Nc3ccc4c(c3)OCO4)ccc2O[C@@H]1CN(C)Cc1ccc(Oc2ccccc2)cc1,32,20,119*
COc1ccc(S(=O)(=O)N(C)C[C@H]2Oc3ccc(NC(=O)Nc4ccc(C(F)(F)F)cc4)cc3C(=O)N([C@@H](C)CO)C[C@H]2C)cc1,-3,37,60
Cc1ccc(S(=O)(=O)N(C)C[C@H]2Oc3c(NC(=O)Nc4ccccc4)cccc3C(=O)N([C@H](C)CO)C[C@H]2C)cc1,32,-10,3
C[C@@H]1CN([C@H](C)CO)C(=O)Cc2cc(NC(=O)CCCCCC(=O)Nc3ccccc3N)ccc2O[C@H]1CN(C)C(=O)NC1CCCCC1,.,-19,6
C[C@@H]1CN([C@@H](C)CO)C(=O)c2cc(NC(=O)Nc3ccc(F)cc3)ccc2O[C@@H]1CN(C)Cc1ccc(C(F)(F)F)cc1,.,63,105*
COc1ccc(NC(=O)c2ccccc2OCC(=O)Nc2ccccc2C(F)(F)F)c(C)c1,.,-10,-6
COc1ccc(CN(C)C[C@@H]2OCCCC[C@@H](C)Oc3ccc(NS(=O)(=O)c4ccc(Cl)cc4)cc3C(=O)N([C@H](C)CO)C[C@@H]2C)cc1,-21,-4,30
COc1ccc(NC(=O)Nc2ccc3c(c2)C(=O)N([C@H](C)CO)C[C@H](C)[C@H](CN(C)Cc2ccc(C(F)(F)F)cc2)OCCCC[C@@H](C)O3)cc1,47,20,122*
O=C1CCCC2=C1C(c1ccccc1Cl)N=C(Nc1nc3ccccc3s1)N2 (configuration not stated),28,23,116*
SMILES,Shh pathway inh,MITF inh,NOMO-1 viab
C[C@@H]1CC(=O)c2c(ccc3c2C(=O)c2cccc(O)c2C3=O)C1,-10,-54,71
C[C@H]1CN([C@@H](C)CO)C(=O)Cc2cc(NS(=O)(=O)c3ccccc3)ccc2O[C@@H]1CN(C)S(C)(=O)=O,.,2,1
C=C1C(=O)O[C@@H]2C[C@@]3(C)CC(=O)C=C(C)C3C[C@H]12 (some centres not stated),51,1,120*
Cc1nc2ccccc2n1CC(O)COCC1CC=CCC1 (configuration not stated),.,55,41
N#Cc1c(C(F)(F)F)cc(-c2cccs2)nc1SCC(O)COc1ccc(Cl)cc1 (configuration not stated),.,11,58
O=C(NCC[C@@H](CNC(=O)c1cccc(O)c1O)NC(=O)c1cccc(O)c1O)c1cccc(O)c1O,24,17,120*
COC(=O)c1cn(CC(N)=O)c2ccccc12,.,-7,-18
COc1ccc(S(=O)(=O)Nc2ccc3c(c2)C(=O)N([C@@H](C)CO)C[C@@H](C)[C@@H](CN(C)Cc2ccc(Cl)c(Cl)c2)O3)cc1,?,61,114*
CCCCCc1cc(OC)c2c(c1C(=O)O)OC(C)(C)C(O)C2 (configuration not stated),16,2,19
O=C(COc1ccc(Cl)cc1Cl)Nc1cccc(-c2nnc(-c3ccccc3)o2)c1,.,-55,114*
CCOC(=O)CSc1nc(N)nc(C)c1Cl,.,-2,45
C[C@@H]1CCCCO[C@@H](CN(C)Cc2ccc(Cl)c(Cl)c2)[C@@H](C)CN([C@H](C)CO)C(=O)c2cc(NC(=O)Nc3ccc4c(c3)OCO4)ccc2O1,18,19,42
C[C@@H]1CN([C@@H](C)CO)C(=O)Cc2cc(NS(=O)(=O)c3cn(C)cn3)ccc2O[C@@H]1CN(C)CC1CCCCC1,14,-6,-14
C[C@@H]1CN([C@H](C)CO)C(=O)c2cccc(NC(=O)Nc3cccc4ccccc34)c2O[C@@H]1CN(C)Cc1ccc(-c2ccccc2)cc1,-41,13,107*
Cc1ccc(Cc2nn3c(C(=O)c4cccs4)nn(-c4ccc(Cl)cc4)c3nc2=O)cc1,67*,23,37
C[C@H]1CN([C@@H](C)CO)C(=O)Cc2cc(NS(=O)(=O)c3cccs3)ccc2O[C@H]1CN(C)Cc1ccc(C(=O)Nc2ccccc2N)cc1,.,37,141*
C[C@H]1CN([C@@H](C)CO)C(=O)c2cc(NC(=O)Nc3ccc(C(F)(F)F)cc3)ccc2O[C@H]1CN(C)Cc1ccc(-c2ccccc2)cc1,11,10,117*
